# From PubChem BioAssay AID2284187 (EPA ToxCast)
# Records with an inconclusive call do not appear. The source made the active and inactive calls. Rule for the calls: active = hit-call score of the fitted dose curve at least 0.9, where 1 is the maximum; inconclusive = response in the unintended direction; inactive = score below 0.9.
# Target: rat GHB Receptor Antagonism, Tspan17 (gene 306771) (UniProt Q4V8E0)
# Test: ERF_FR_GPCR_rGHB: Eurofins (ERF) G Protein-Coupled Receptor (GPCR) Radioligand Binding LeadHunter Assay for rat GHB Receptor Antagonism
# Description: ERF_FR_GPCR_rGHB is a biochemical, single-readout assay that uses extracted gene-proteins in a cell-free assay. Measurements were taken 2 hour after chemical dosing in a 96-well plate. See GHB Rat Binding (Antagonist Radioligand) Assay, Cerep.ERF_FR_GPCR_rGHB is an assay component calculated from the ERF_FR_GPCR_rGHB assay. It is designed to measure radioligand binding using a type of binding reporter as detected by scintillation counting with radiometry technology.Data from the assay component ERF_FR_GPCR_rGHB was analyzed at the assay endpoint, ERF_FR_GPCR_rGHB, in the positive analysis fitting direction relative to DMSO as the negative control and baseline of activity. Using a type of binding reporter, loss-of-signal activity can be used to understand changes in binding as they relate to gene TSPAN17. To generalize the intended target to other relatable targets, this assay endpoint is annotated to the gpcr intended target family, where the subfamily is ghb .
# Brain cortex of Wistar derived rats weighing 175 +/- 25 g are used to prepare GHB receptors in potassium buffer pH 6.0. A 1 mg aliquot is incubated with 20 nM [3H] NCS382 for 120 minutes at 4 C. Non-specific binding is estimated in the presence of 1 mM NCS382. Membranes are filtered and washed, the filters are then counted to determine [3H] NCS382 specifically bound. […]
# Sequence of rat GHB Receptor Antagonism, Tspan17 (gene 306771) (Q4V8E0 whole entry, looked up): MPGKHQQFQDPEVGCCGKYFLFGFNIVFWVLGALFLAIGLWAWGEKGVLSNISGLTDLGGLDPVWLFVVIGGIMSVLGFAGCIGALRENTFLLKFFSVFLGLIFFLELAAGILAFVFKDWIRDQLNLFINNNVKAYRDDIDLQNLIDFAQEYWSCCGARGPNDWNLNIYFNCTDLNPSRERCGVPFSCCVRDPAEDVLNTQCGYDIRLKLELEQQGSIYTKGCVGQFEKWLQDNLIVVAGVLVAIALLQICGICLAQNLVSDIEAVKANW
row,Compound,AC50
1,O=C(/C=C/c1ccc(O)cc1)CC(=O)/C=C/c1ccc(O)cc1,1670 nM (active)
2,COc1cc(/C=C/C(=O)CC(=O)/C=C/c2ccc(O)c(OC)c2)ccc1O,1590 nM (active)
